Data published in PubChem BioAssay (EPA / NIEHS).
Inconclusive results are not listed. Activity calls are given as the source filed them. The calls were made as follows: active = hit-call score of the fitted dose curve at least 0.9, where 1 is the maximum; inconclusive = response in the unintended direction; inactive = score below 0.9.

Assay: Tanguay_ZF_120hpf_BRAI_legacy: (Legacy) Oregon State University Tanguay Lab 120 Hour Post-fertilization zebrafish Assay for Brain Malformation (AID 2283641)
Procedure: Tanguay_ZF_120hpf_legacy is a whole embryo, multiplexed endpoint assay using zebrafish larvae exposed for 120 hours post fertilization on a 96-well plate.Tanguay_ZF_120hpf_BRAI_legacy is one of one assay component(s) measured or calculated from the Tanguay_ZF_120hpf_legacy assay. It is designed to make measurements of zebrafish development as detected with brightfield microscopy of developing zebrafish embryos.Data from the assay component Tanguay_ZF_120hpf_BRAI_legacy was analyzed into 1 assay endpoints. This assay endpoint, Tanguay_ZF_120hpf_BRAI_legacy, was analyzed in the positive analysis fitting direction relative to DMSO as the negative control and baseline of activity. Using a type of morphology reporter, gain-of-signal activity can be used to understand changes in developmentals as they relate to the whole embryo. To generalize the intended target to other relatable targets, this assay endpoint is annotated to the zebrafish development intended target family, where the subfamily is brain morphogenesis.
Zebrafish husbandry: Tropical 5D wild-type adult zebrafish were housed in at an approximate density of 1000 per 100 gallon tank at the Sinnhuber Aquatic Research Laboratory, Oregon State University, Corvallis, OR. Each tank was kept at standard laboratory conditions of 28C on a 14-h light/10-h dark photoperiod in fish water consisting of reverse osmosis water supplemented with a commercially available salt (Instant Ocean). Spawning funnels were placed into the tanks the night prior, and embryos were collected and staged. […] Ten microliters of each row of dilution plate 2 was added to 2 exposure plates. The final DMSO concentration used was 0.64% (vol/vol). Thirty-two embryos were also exposed to 5uM trimethyltin chloride (positive control). Plates were sealed to prevent evaporation and foil covered to reduce light exposure and kept in a 28C incubator. Embryos were statically exposed until 120 hpf. At 24 hpf, embryos were assessed for photomotor response using a custom photomotor response analysis tool (PRAT) and for developmental toxicity endpoints (MO24: mortality at 24 hpf, DP: developmental progression, SM: spontaneous movement, and NC: notochord distortion). At 120 hpf, locomotor activity was measured using Viewpoint Zebralab and assessed for 18 endpoints. Zebrafish acquisition and analysis program (ZAAP), a custom program designed to inventory, acquire, and manage zebrafish data, was used to collect developmental endpoints as either present or absent (i.e., binary responses were recorded). If mortality occurred for an embryo (at either 24 or 120 hpf), the non-mortality endpoints were not measured.

Row | Structure (SMILES) | outcome | AC50
1 | Cc1cn([C@H]2C=C[C@@H](CO)O2)c(=O)[nH]c1=O | inactive | –
2 | CC(=O)[C@@]1(O)CC[C@H]2[C@@H]3CCC4=CC(=O)CC[C@]4(C)[C@H]3CC[C@@]21C | inactive | –
3 | CC(C)COC(=O)CCCCC(=O)OCC(C)C | inactive | –
4 | CC(COCC(C)OC(=O)c1ccccc1)OC(=O)c1ccccc1 (stereo not given) | inactive | –
5 | C/C=C/C=C/C(=O)O | inactive | –
6 | O=C(Oc1ccccc1)c1cccc(C(=O)Oc2ccccc2)c1 | inactive | –
7 | CC(=O)OC1CC(C)OC(C)O1 (stereo not given) | inactive | –
8 | C#CC(O)C(CC)CCCC (stereo not given) | inactive | –
9 | S=c1[nH]c2ccccc2s1 | – | 40.7 µM (active)
10 | CCCCCCCCCC[N+](C)(C)[O-] | inactive | –
11 | Cc1ccc(C(C)(C)C)c(O)c1 | inactive | –
12 | CC1=C(C)S(=O)(=O)CCS1(=O)=O | inactive | –
13 | c1ccc2occc2c1 | inactive | –
14 | O=Cc1ccccc1C=O | inactive | –
15 | CC(=O)O[C@]1(C(C)=O)CC[C@H]2[C@@H]3C=C(Cl)C4=CC(=O)[C@@H]5C[C@@H]5[C@]4(C)[C@H]3CC[C@@]21C | inactive | –
16 | CSc1ccc(Oc2ccc(S(N)(=O)=O)cc2CN(C)C)cc1C | inactive | –
17 | Cc1occc(=O)c1O | inactive | –
18 | O=C(NS(=O)(=O)/C=C/c1cccs1)c1ccc(F)cc1Br | inactive | –
19 | CCCCCCCCCCCCCCOS(=O)(=O)O | – | 10.4 µM (active)
20 | CCCC(=O)O | inactive | –

Row | Structure (SMILES) | outcome | AC50
21 | CC(C)NCC(O)c1ccc(O)c(O)c1 (stereo not given) | inactive | –
22 | CCCCc1nc2cccnc2n1Cc1ccc(-c2ccccc2-c2nnn[nH]2)cc1 | inactive | –
23 | CCC(C)N(C)C(=O)c1cc2ccccc2c(-c2ccccc2Cl)n1 (stereo not given) | inactive | –
24 | CCc1cc(C2=C(C(=O)O)N(c3ccccc3C(F)(F)F)S(=O)(=O)c3ccccc32)cc2c1OCO2 | inactive | –
25 | NC1CCCCC1 | inactive | –
26 | C=CCc1ccc(OC)c(OC)c1 | inactive | –
27 | CC(C)c1cccc(C(C)C)c1NC(=O)NS(=O)(=O)c1cc(C(C)(C)O)co1 | inactive | –
28 | CCOCCOCCO | inactive | –
29 | Cn1cnc2c1c(=O)[nH]c(=O)n2C | inactive | –
30 | CC(=O)O | inactive | –
31 | CCCCCCC(C=O)=Cc1ccccc1 | inactive | –
32 | CO[C@@H]1COCC[C@@H]1N[C@@H]1CC[C@@](C(=O)N2CCc3ncc(C(F)(F)F)cc3C2)(C(C)C)C1 | inactive | –
33 | CCCCCCCCCCCCCCCCO | inactive | –
34 | O=C1NC(=O)C(c2ccccc2)(c2ccccc2)N1 | inactive | –
35 | O=C1c2c(O)cccc2Cc2cccc(O)c21 | inactive | –
36 | CCCCCCC(CCCCCCCCCCC(=O)OCC(COC(C)=O)OC(C)=O)OC(C)=O (stereo not given) | inactive | –
37 | OCC(O)CO | inactive | –
38 | COC(=O)CCCC(=O)OC | inactive | –
39 | COC(=O)CCC(=O)OC | inactive | –
40 | O=C(O)c1cccnc1 | inactive | –
